# FBW7 act = human FBW7 E3 ligase activation, primary screen; AID 1259310; hit rate 0.13% among 650,000; AlphaScreen FBW7–phospho-cyclin E peptide binding, activator screen; normalized activity (activation), % at 26.1 µM; in the data active means normalized activity above about 1.9%;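 further: purified mutant Fbw7 with reduced substrate affinity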
# GPR151 activ = activators of human GPR151; Q8TDV0; PathHunter beta-arrestin GPR151 cells, luminescence; activation, % at 11.2 µM; hit rate 1% among 650,000; AID 1508602; in the data active means activation above about 4.9%;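 further: 0% = median of compound wells and 100% = cells with positive control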
# MITF primary = blocks human microphthalmia-associated transcription factor | O75030 | AlphaScreen MITF homodimerization, bead proximity signal | inhibition, % at 2.6 µM | hit rate 0.91% among 650,000 | AID 1259374; in the data active means inhibition above about 50%;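 further: 0% = vehicle wells with protein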
# Target sequence (O75030 whole entry, looked up): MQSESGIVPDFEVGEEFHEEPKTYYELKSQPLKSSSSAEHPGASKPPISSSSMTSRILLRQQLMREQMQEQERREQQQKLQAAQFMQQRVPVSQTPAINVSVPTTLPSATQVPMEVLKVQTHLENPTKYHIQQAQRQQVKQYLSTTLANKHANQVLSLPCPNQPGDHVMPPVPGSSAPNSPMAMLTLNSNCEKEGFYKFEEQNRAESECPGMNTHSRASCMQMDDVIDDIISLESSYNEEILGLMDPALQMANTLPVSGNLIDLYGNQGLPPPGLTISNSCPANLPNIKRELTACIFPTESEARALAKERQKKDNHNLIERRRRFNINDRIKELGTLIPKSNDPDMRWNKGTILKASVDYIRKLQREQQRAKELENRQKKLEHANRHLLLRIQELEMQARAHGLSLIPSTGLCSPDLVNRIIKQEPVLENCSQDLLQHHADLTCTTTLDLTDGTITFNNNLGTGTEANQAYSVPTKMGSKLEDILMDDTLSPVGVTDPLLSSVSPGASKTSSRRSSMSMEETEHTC
# TEAD-YAP block = TEAD-YAP interaction inhibition. inhibition, % at 9.12 µM. HEK-TIYL cells, TEAD-Gal4/YAP UAS-luciferase luminescence. AID 1259422. hit rate 1.4% among 640,000; in the data active means inhibition above about 32%;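 further: 0% = median of test compound wells and 100% = reference inhibitor wells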
# MITF inh conf = confirmation of human MITF inhibitors; shares compounds with MITF primary; inhibition, % at 2.6 µM; AID 1259372; AlphaScreen MITF homodimerization, biotin/His-MITF beads; hit rate 16% among 4,700;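 active means inhibition above a cutoff derived from the DMSO control wells, cut at about 28% in these data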;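 further: 0% = MITF dimer wells with DMSO only; inhibitors lower the bead chemiluminescence by keeping MITF from dimerizing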
# AS interf DR = counter-screen: compounds optically interfering with AlphaScreen; AlphaScreen optical interference counterscreen, cell-free; IC50, µM; shares compounds with MITF primary; hit rate 6% among 480; call rule not given here
# AS interf ctr = optically interferes with AlphaScreen signal; shares compounds with MITF primary; LysRS AlphaScreen counterscreen, signal interference, triplicate; inhibition, % at 2.6 µM; hit rate 7.6% among 4,700; AID 1259376;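 active means inhibition above a cutoff derived from the DMSO control wells, cut at about 30% in these data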
# * marks the source's active call; other numbers are inactive results; i = inactive; nt = no result shown. Hits are enriched below; roughly 3.5% of the tested compounds scored in any of these assays.
SMILES,FBW7 act,GPR151 activ,MITF primary,TEAD-YAP block,MITF inh conf,AS interf ctr,others
O=C(CCCCC1SCC2NC(=O)NC21)NC1(c2ccc3c(c2)OCO3)CCCC1 (configuration not stated),-1.5,1.1,113.1*,-7.2,101.7*,18.1,AS interf DR=i
O=C(CN1C(=O)c2ccccc2C1=O)Nc1cccc(C(=O)O)c1,0.2,-0.4,10.6,-0.2,nt,nt,
CCN(CC)CC(O)CN1CCN(S(=O)(=O)c2ccc(Cl)cc2)CC1 (configuration not stated),-0.1,-0.1,60.8*,6.2,7.8,7.3,
CC(=O)n1c(Nc2ccc(C)cc2)cc2ccccc2c1=O,-0.2,0.4,0.8,-0.8,nt,nt,
COc1ccc(NC(=O)CCC(=O)OCC(=O)c2ccc(Cl)c(Cl)c2)cc1,0.0,1.3,61.6*,13.4,14.3,16.2,
COc1ccc(Cl)cc1NS(=O)(=O)c1ccc(F)cc1,-0.2,-0.6,-13.2,-10.4,nt,nt,
Cc1cc(N)n(-c2ccc(Oc3ccccc3)cc2S(=O)(=O)O)n1,1.0,-1.1,51.9*,5.7,4.6,4.4,
Cc1ccc(S(=O)(=O)NN2CC(=O)Nc3ccccc32)cc1,0.1,1.4,10.8,16.1,nt,nt,
CN(Cc1ccccc1)C(=O)c1ccc(C(=O)N(C)Cc2ccccc2)cc1,0.0,1.4,-1.1,15.2,nt,nt,
COc1cc(CN2CCN(Cc3ccc4c(c3)OCO4)CC2)c([N+](=O)[O-])cc1OC,-0.3,2.4,68.7*,1.9,16.6,19.5,
O=C(Nn1c(-c2ccccc2F)nc2ccccc2c1=O)c1cc2cc(Br)ccc2oc1=O,-0.1,1.7,0.9,-7.2,nt,nt,
c1ccc2c(c1)nc(NCc1ccncc1)c1nc3ccccc3n12,-0.1,0.8,0.5,3.5,nt,nt,
C/C=C/c1ccc(OCCCCN2CCNCC2)c(OC)c1,-0.5,0.0,58.6*,-10.8,6.1,0.9,
Cc1[nH]n(-c2ccc(Cl)cc2)c(=O)c1C=Nc1ccc(S(=O)(=O)N(C)C)cc1,0.2,0.4,-14.2,-5.0,nt,nt,
CCc1nc(C)ccc1OCc1nc2ccncc2[nH]1,-0.2,0.1,58.0*,6.4,19.9,24.9,
COC(=O)Cc1c(C)c2ccc(OCC(N)=O)c(C)c2oc1=O,0.1,-0.6,73.0*,-2.2,11.6,9.8,
Cc1ccc(C(=O)COC(=O)c2cc(C)nc3ccccc23)c(C)c1,0.0,-1.0,10.1,3.6,nt,nt,
CCOc1cc(CN2CCN(Cc3ccc(F)cc3)CC2)ccc1OC,-0.1,4.3,33.8,-4.7,nt,nt,
CCc1cc(OCCCN2CCN(CC)CC2)ccc1Cl,-0.2,-0.3,67.3*,6.6,16.4,16.2,
CCc1ccc(NC(=O)Cn2nnc(C(=O)OC)c2C(=O)OC)cc1,0.0,2.7,52.2*,-1.4,-6.2,-2.7,
O=[N+]([O-])c1ccc(C2SCCN2S(=O)(=O)c2ccc(Br)cc2)cc1 (configuration not stated),-0.1,-0.5,1.2,3.8,nt,nt,
CC(=O)c1cccc(OCC(O)CNCc2cccc(C(F)(F)F)c2)c1 (configuration not stated),-0.2,-0.5,57.1*,5.0,-3.6,8.1,
CCOC(=O)c1c(C)n(C)c2ccc(OCC(O)CN3CCCCC3)cc12 (configuration not stated),0.1,1.9,53.7*,0.8,-6.5,0.8,
CCN1CCN(/C=C2\C(=O)Oc3ccccc3C2=O)CC1,0.1,3.4,-8.0,-4.2,nt,nt,
CC(C)CCN1CCNC(=O)C1CC(=O)NCc1ccc(-n2cncn2)cc1 (configuration not stated),0.2,0.2,-12.7,-20.4,nt,nt,
SMILES,FBW7 act,GPR151 activ,MITF primary,TEAD-YAP block,MITF inh conf,AS interf ctr,others
Cc1cccc(-n2nc3c(c2NC(=O)COc2ccc(Cl)cc2Cl)CS(=O)(=O)C3)c1C,0.1,-1.3,-12.2,2.0,nt,nt,
CCN(CC)C(=O)CN1CCN(c2ncccn2)CC1,0.0,1.5,55.6*,0.5,17.6,9.6,
O=[N+]([O-])c1ccc(CN2CCN(Cc3cccnc3)CC2)cc1,0.0,-0.7,63.6*,-4.5,-21.4,2.5,
CCCNc1ccc2ncc(-c3cncnc3)n2n1,-0.9,0.8,13.7,23.2,nt,nt,
CCN(CC(=O)Nc1ccc2c(c1)OCCO2)CC(=O)Nc1ccccc1C(F)(F)F,-0.3,-0.5,88.8*,1.7,13.6,15.3,
C#CCN(C)C(=O)c1cnc2sc(C)cn2c1=O,-0.2,0.1,56.7*,-0.7,12.2,8.0,
O=C(Cn1c2c(c(-c3ccccc3)cc1=O)CCCC2)NCc1cccnc1,-0.1,0.5,2.2,9.4,nt,nt,
CCCOc1ccc(NC(=O)c2c(O)c3ccccc3[nH]c2=O)cc1,0.0,3.8,-4.8,6.3,nt,nt,
